Compound activity deposited in PubChem by National Center for Advancing Translational Sciences (NCATS).
TDP1 cell noCPT = qHTS for Inhibitors of human tyrosyl-DNA phosphodiesterase 1 (TDP1): qHTS in cells in absence of CPT; actives 15% (n = 420,000); Potency, µM (top dose mostly 46.2 µM), without a hit: at the top dose activity change, negative = growth inhibition, usual class: inhibitors; DT40 Tdp1-/- hTDP1 cells, no CPT, ATP luminescence, 48 h; further: nearly all actives have a fitted effect of over 55% in size
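No-CPT arm: Tdp1-/-;hTDP1 DT40 cells (400/well) plus compounds, incubated ≥48 hr at 37 °C. Readout CellTiter-Glo luminescence.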
KB-V1 MDR tox = KB-V1 MDR subline cytotoxicity; KB-V1 MDR cells viability, CellTiter-Glo, 72 h; Potency, µM (titrated, usually from 46.1 µM), hits mostly cytotoxic; actives 3.4% (n = 400,000); AID 1347076; further: nearly all actives have a fitted effect of over 60% in size
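Cells of the MDR subline KB-V1 are plated, dosed with compound at multiple concentrations, and incubated 72 h at 37 degrees C; CellTiter-Glo is then added and luminescence read after 10 min.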
DT40 TDP1 CPT = growth inhibition of DT40 Tdp1-/-;hTDP1 cells with camptothecin (screen for TDP1 inhibitors); chicken DT40 Tdp1-/-;hTDP1 cells + 20 nM CPT, ATP luminescence, 48 h; Potency, µM (doses to about 46.2 µM), for the others: at the highest dose activity change, negative = growth inhibition, most hits filed as inhibitors; actives 12% (n = 420,000); AID 686979; further: nearly all actives have a fitted effect of over 55% in size
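Chicken DT40 Tdp1-/- cells complemented with human TDP1, 400 cells/well, exposed to compounds plus 20 nM camptothecin for at least 48 h at 37 C; viability read as ATP content by CellTiter-Glo luminescence.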
HT1080-NT tox = kills 2HG-producing HT-1080-NT fibrosarcoma cells. HT-1080-NT fibrosarcoma viability, CellTiter-Glo ATP luminescence, 48 h. Potency, µM (highest dose often 46.1 µM), for the others: at the highest dose activity, negative = less viability, hits mostly cytotoxic. actives 1.6% (n = 360,000). AID 686970;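 further: NT is the 2HG producing partner of a matched IDH1 knockdown line; 0% = DMSO-treated cells and -100% = media-only wells without cells; nearly all actives have a fitted effect of over 55% in size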
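HT-1080-NT fibrosarcoma cells (2HG-overproducing), 750 cells/well in RPMI with 5% FBS, dosed after 2 h and incubated 48 h at 37C. CellTiter-Glo luminescence normalized to DMSO and no-cell wells; concentration-response curves fitted and classed.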
HT1080 IDH1KD tx = toxicity to HT-1080 IDH1 knockdown cells (counter line). Potency, µM (series often up to 46.1 µM), for the others: top-dose activity, negative = toxicity, hits mostly cytotoxic. AID 686971. actives 2% (n = 360,000). HT-1080 IDH1 knockdown viability, ATP luminescence, 48 h;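 further: 0% = DMSO wells and -100% = cell-free medium wells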
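Using the IDH1-knockdown HT-1080 line run in the same batch and compound series as the NT line, viability after 48 h at 37 °C was determined by CellTiter-Glo luminescence and expressed as % activity.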
KB-3-1 cytotox = kills parental KB-3-1 adenocarcinoma cells. KB-3-1 viability, CellTiter-Glo ATP luminescence, 72 h. Potency, µM (titrated, usually from 46.1 µM), actives largely listed as cytotoxic. actives 1.4% (n = 400,000). AID 1347075; further: nearly all actives have a fitted effect of over 60% in size
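Parental KB-3-1 adenocarcinoma cells in phenol-red-free DMEM with 10% FBS were pin-treated with compounds at several concentrations, incubated 72 h at 37 °C, and viability read by CellTiter-Glo luminescence; concentration-effect curves were fitted after normalization.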
* marks the source's active call; other numbers are inactive results; [ ] = another dose, or the depositor's remark. Compounds with a hit are over-represented: about 19% of the library has one in this group of screens. The call rests on the fitted dose curve; in most records, active means well fitted curve in the direction sought with a large enough effect; inconclusive means small, poorly fitted or top-dose-only effect, or another doubt; inactive means no such curve, though single readings can be large; an effect the other way counts as inactive or inconclusive. Unless noted, on the % scale 0 is the no-effect control and ±100 the full control effect; potency means the concentration at half of the fitted maximal effect.

Screening CCN(CC)c1ccc(NC(=O)c2ccco2)c(C)c1 returned TDP1 cell noCPT inconclusive, KB-V1 MDR tox inactive, DT40 TDP1 CPT inconclusive, HT1080-NT tox 4.4%, HT1080 IDH1KD tx -10.4% and KB-3-1 cytotox inactive.
`COc1ccc(-c2cc(NC(C)=O)c3ncc(-c4ccc(OC)c(OC)c4)n3c2)c(OC)c1` gave TDP1 cell noCPT 20.6µM*, KB-V1 MDR tox inconclusive, DT40 TDP1 CPT 23.1µM*, HT1080-NT tox inconclusive, HT1080 IDH1KD tx inconclusive and KB-3-1 cytotox inactive.
Screening CCN(CC)CCn1nc(C)nc1-c1ccccc1O returned TDP1 cell noCPT -8.1%, KB-V1 MDR tox inconclusive, DT40 TDP1 CPT -7.2%, HT1080-NT tox 0.6%, HT1080 IDH1KD tx 4.1% and KB-3-1 cytotox inactive.
CC(=O)NC12CC3CC(C1)CC(C(=O)Oc1ccc(N(C)S(=O)(=O)c4cc(C)ccc4C)cc1)(C3)C2 was read as TDP1 cell noCPT 16.4µM*, KB-V1 MDR tox inactive, DT40 TDP1 CPT inconclusive, HT1080-NT tox -23.7%, HT1080 IDH1KD tx -10.5% and KB-3-1 cytotox inactive.
Screening CCC(=O)Nc1ccc(-c2nc3ncccc3o2)cc1C returned TDP1 cell noCPT -4.5%, KB-V1 MDR tox inactive, DT40 TDP1 CPT 1.5% and KB-3-1 cytotox inactive.
O=S(=O)(c1ccc(Cl)cc1)N1c2ccccc2Oc2nc3ccccc3nc21 was read as TDP1 cell noCPT 16.4µM*, KB-V1 MDR tox inconclusive, DT40 TDP1 CPT 23.1µM*, HT1080-NT tox 8.2%, HT1080 IDH1KD tx 5.5% and KB-3-1 cytotox inconclusive.
For COc1ccc(N2CCN(C(=O)c3cc(-c4ccc(F)cc4)[nH]c3C)CC2)cc1 the results were TDP1 cell noCPT -19.8%, KB-V1 MDR tox inactive, DT40 TDP1 CPT -20.9%, HT1080-NT tox -14.1%, HT1080 IDH1KD tx -11.8% and KB-3-1 cytotox inactive.
For CCc1ccc(OCC(=O)N/N=C(\C)c2ccccc2OC(F)F)cc1 the results were TDP1 cell noCPT 16.4µM*, KB-V1 MDR tox 16.4µM*, DT40 TDP1 CPT 16.4µM*, HT1080-NT tox -11.1%, HT1080 IDH1KD tx -8.0% and KB-3-1 cytotox inactive.
Screening Cc1cccc2nc(-c3ccccn3)c(Nc3ccc(F)cc3)n12 returned TDP1 cell noCPT 18.4µM*, KB-V1 MDR tox inconclusive, DT40 TDP1 CPT 11.6µM* and KB-3-1 cytotox inactive.
Screening CNCCC=C1c2ccccc2CCc2ccccc21 returned TDP1 cell noCPT 20.6µM*, KB-V1 MDR tox 20.6µM*, DT40 TDP1 CPT 9.2µM*, HT1080-NT tox 23.1µM*, HT1080 IDH1KD tx inconclusive and KB-3-1 cytotox inactive.
Screening CCCCCC1=CCC/C1=N\NC(=O)c1ccc2c(c1)OCO2 returned TDP1 cell noCPT inconclusive, KB-V1 MDR tox inactive, DT40 TDP1 CPT 3.5%, HT1080-NT tox -20.1%, HT1080 IDH1KD tx -19.6% and KB-3-1 cytotox inactive.
COc1cc(C(=O)NCC(=O)NCCN2C(=O)S/C(=C\c3ccc4c(c3)OCO4)C2=O)cc(OC)c1OC was read as TDP1 cell noCPT -29.4%, KB-V1 MDR tox inactive, DT40 TDP1 CPT inconclusive, HT1080-NT tox 3.1%, HT1080 IDH1KD tx 0.6% and KB-3-1 cytotox inactive.
Cc1onc(-c2ccccc2Cl)c1C(=O)Nc1ccccc1C(=O)NC(C)C was read as TDP1 cell noCPT 2.31µM*, KB-V1 MDR tox inconclusive, DT40 TDP1 CPT 3.26µM*, HT1080-NT tox -22.3%, HT1080 IDH1KD tx -13.3% and KB-3-1 cytotox inactive.
For O=C(NCc1ccc(F)cc1)c1cnc(N2CCOCC2)c2ccccc12 the results were TDP1 cell noCPT 16.4µM*, KB-V1 MDR tox inactive, DT40 TDP1 CPT inconclusive and KB-3-1 cytotox inactive.
Screening CCCCOc1ccc(C(=O)NCC(=O)N2CCN(Cc3ccc4c(c3)OCO4)CC2)cc1 returned TDP1 cell noCPT 13µM*, KB-V1 MDR tox inconclusive, DT40 TDP1 CPT inconclusive, HT1080-NT tox -11.7%, HT1080 IDH1KD tx -19.8% and KB-3-1 cytotox inactive.
Cc1cc(C=O)c(C)n1-c1ccc(NC2CCCC2)c([N+](=O)[O-])c1 was read as TDP1 cell noCPT 18.4µM*, KB-V1 MDR tox inactive, DT40 TDP1 CPT inconclusive, HT1080-NT tox -13.9%, HT1080 IDH1KD tx inconclusive and KB-3-1 cytotox inconclusive.
For Cc1c(Cl)cccc1NC(=O)Nc1c[nH]c(=O)[nH]c1=O the results were TDP1 cell noCPT -0.8%, KB-V1 MDR tox inactive, DT40 TDP1 CPT -2.7% and KB-3-1 cytotox inactive.
Screening COc1ccc(NC(=O)CCOc2ccc(C)cc2)cc1S(=O)(=O)N1CCCCC1 returned TDP1 cell noCPT inconclusive, KB-V1 MDR tox inactive, DT40 TDP1 CPT inconclusive, HT1080-NT tox -10.6%, HT1080 IDH1KD tx -6.1% and KB-3-1 cytotox inconclusive.
`CC(=O)c1ccc(N2CCN(C(=O)c3cc(-c4ccc5c(c4)OCO5)nc4ccccc34)CC2)cc1` gave TDP1 cell noCPT 23.1µM*, KB-V1 MDR tox inactive, DT40 TDP1 CPT inconclusive, HT1080-NT tox -20.4%, HT1080 IDH1KD tx -2.4%[9.24 µM] and KB-3-1 cytotox inactive.
Screening COc1ccc(CCNC(=O)C(=O)NCC(c2ccco2)S(=O)(=O)c2ccc(C)cc2)cc1 (configuration not stated) returned TDP1 cell noCPT -29.0%, KB-V1 MDR tox inactive, DT40 TDP1 CPT -22.7% and KB-3-1 cytotox inactive.
COC(=O)C1CC(c2ccc(Cl)cc2)=NO1 (configuration not stated) was read as TDP1 cell noCPT 0.7%, KB-V1 MDR tox inactive, DT40 TDP1 CPT 36.4%, HT1080-NT tox 14.7%, HT1080 IDH1KD tx 27.9% and KB-3-1 cytotox inactive.
For CNS(=O)(=O)c1ccc(C)c(S(=O)(=O)NC)c1 the results were TDP1 cell noCPT 8.2%, KB-V1 MDR tox inactive, DT40 TDP1 CPT 1.1%, HT1080-NT tox 2.8%, HT1080 IDH1KD tx 7.5% and KB-3-1 cytotox inconclusive.
For N[C@@H](Cc1ccccc1)C(=O)N1CCC(C(=O)NCC(=O)NCC(=O)O)CC1 the results were TDP1 cell noCPT 2.1%, KB-V1 MDR tox inconclusive, DT40 TDP1 CPT -1.3%, HT1080-NT tox 13.6%, HT1080 IDH1KD tx -1.8% and KB-3-1 cytotox inactive.
For C[C@]12c3[nH]c4cc(-c5ccco5)ccc4c3CCN1C(=O)[C@@H](CC(=O)NCCc1ccccn1)C[C@@H]2C(=O)N1CCOCC1 the results were TDP1 cell noCPT inconclusive, KB-V1 MDR tox inactive, DT40 TDP1 CPT inconclusive, HT1080-NT tox 10.4%, HT1080 IDH1KD tx 6.3% and KB-3-1 cytotox inactive.
